Test results from PubChem BioAssay (NCATS).
Inconclusive results are not listed. The source made the active and inactive calls. Calls come from the whole dose curve; as a rule, active = well fitted inhibition curve with a large enough effect; inconclusive = small, poorly fitted or top-dose-only effect; inactive = flat fitted curve, though single readings scatter.

What was measured:
Test in all cases: qHTS profiling for inhibitors of Plasmodium falciparum proliferation (AID 504749); note: nearly all actives have a fitted effect of over 60% in size
Conditions in all cases: P. falciparum in erythrocytes, SYBR Green DNA, 72 h; series mostly up to 28.7 µM
CP266 = system: CP266
Procedure, shortened: (§1)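 Three-day growth assay of blood-stage parasites in erythrocytes (0.3% parasitemia, 2.5% hematocrit) at 37 C, 5% CO2, quantified by SYBR Green DNA staining after overnight detergent lysis.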

CP268 = system: CP268
Procedure, shortened: as §1

CP269 = system: CP269
Procedure, shortened: as §1

CP286 = system: CP286
Procedure, shortened: as §1

CP291 = system: CP291
Procedure, shortened: as §1

CP297 = system: CP297
Procedure, shortened: as §1

CP305 = system: CP305
Procedure, shortened: as §1

CP315 = system: CP315
Procedure, shortened: as §1

CP325 = system: CP325
Procedure, shortened: as §1

CP329 = system: CP329
Procedure, shortened: as §1

CP335 = system: CP335
Procedure, shortened: as §1

DFO2036 = system: DFO2036
Procedure, shortened: as §1

DIV14 = system: DIV14
Procedure, shortened: as §1

DIV17 = system: DIV17
Procedure, shortened: as §1

DIV30 = system: DIV30
Procedure, shortened: as §1

ECU = system: ECU
Procedure, shortened: as §1

FAB9 = system: FAB9
Procedure, shortened: as §1

GB4 = system: GB4
Procedure, shortened: as §1

HB3 = system: HB3
Procedure, shortened: as §1

Dd2 = system: Dd2
Procedure, shortened: as §1

Measured: Potency

NCCc1cc(O)c(O)cc1O
not listed: Dd2
inactive: all other assays above

O=C(NC(O)C(Cl)(Cl)Cl)NC(O)C(Cl)(Cl)Cl (stereo not given)
inactive: all assays above

CC[N+]1(C)CCCC(OC(=O)C(O)(c2ccccc2)c2ccccc2)C1 (stereo not given)
inactive: all assays above

COc1ccccc1N1CCNCC1
inactive: all assays above

OCCOc1ccccc1
inactive: all assays above

CCC(C(N)=O)N1CCCC1=O (stereo not given)
inactive: all assays above

CC[N+](CC)(CC)CC
inactive: all assays above

CC(=O)[C@H]1CC[C@H]2[C@@H]3CC[C@H]4C[C@H](O)CC[C@]4(C)[C@H]3C(=O)C[C@]12C
inactive: all assays above

NN=C(N)N
inactive: all assays above

NCC(CC(=O)O)c1ccc(Cl)cc1 (stereo not given)
inactive: all assays above

CC(C)CC(N(C)C)C1(c2ccc(Cl)cc2)CCC1 (stereo not given)
inactive: all assays above

C#CCOC(C(=O)OCCN(C)C)(c1ccccc1)c1ccccc1
not listed: CP335 | DIV17 | ECU | Dd2
inactive: all other assays above

CC(=O)Nc1cc([As](=O)(O)O)ccc1O
inactive: all assays above
